# Source: publication PMC11062922 (Nature Chemical Biology, 2023)
# Read-outs that look alike come from different tables or passages of the source.
# Columns and labels:
# Design in all cases: species or system human, MV4-11 + K-562 + COLO205 + SK-N-BE2 + OVCAR-8
# ACVR1 = settings: read-out: apparent Kd, n = 1
# CDK10 = settings: read-out: apparent Kd; compound concentrations: 100 nM and 1000 nM (sheet 'Samples'), CATDS: 2.6189541098699299E-2; n = 1
# MAP2K2 = settings: read-out: apparent Kd, n = 1
# MAP4K2 = settings: read-out: apparent Kd; compound concentrations: 100 nM and 1000 nM (sheet 'Samples'), CATDS: 1.18083453898033E-2; n = 1
# MAP4K3 = settings: read-out: apparent Kd, compound concentrations: 100 nM and 1000 nM (sheet 'Samples'), n = 1
# MAP4K5 = settings: read-out: apparent Kd, compound concentrations: 100 nM and 1000 nM (sheet 'Samples'), n = 1
# RPS6KA1 = settings: read-out: apparent Kd, compound concentrations: 100 nM and 1000 nM (sheet 'Samples'), n = 1
# SLK = settings: read-out: apparent Kd; compound concentrations: 100 nM and 1000 nM (sheet 'Samples'), CATDS: 7.3686549547766099E-3; n = 1
# TGFBR1 = settings: read-out: apparent Kd; compound concentrations: 100 nM and 1000 nM (sheet 'Samples'), CATDS: 6.2904955022957598E-3; n = 1
# PIM2 = settings: read-out: apparent Kd, n = 1
# AKT2 = settings: read-out: apparent Kd, compound concentrations: 100 nM and 1000 nM (sheet 'Samples'), n = 1
# IKBKE = settings: read-out: apparent Kd; compound concentrations: 100 nM and 1000 nM (sheet 'Samples'), CATDS: 1.31503893194051E-2; n = 1
# PIK3C2A = settings: read-out: apparent Kd; compound concentrations: 100 nM and 1000 nM (sheet 'Samples'), CATDS: 1.67467583314573E-2; n = 1
# PIK3C3 = settings: read-out: apparent Kd, n = 1
# STK11 = settings: read-out: apparent Kd, compound concentrations: 100 nM and 1000 nM (sheet 'Samples'), n = 1
# TEC = settings: read-out: apparent Kd; compound concentrations: 100 nM and 1000 nM (sheet 'Samples'), CATDS: 1.49433127144414E-2; n = 1
# TP53RK = settings: read-out: apparent Kd, compound concentrations: 100 nM and 1000 nM (sheet 'Samples'), n = 1
# AKT3 = settings: read-out: apparent Kd, n = 1
# NEK9 = settings: read-out: apparent Kd; compound concentrations: 100 nM and 1000 nM (sheet 'Samples'), CATDS: 2.42273764121115E-2; n = 1
# [1] = compound concentrations:100 nM and 1000 nM (sheet 'Samples')
compound,measurement,setting,value
O=C(O)C(F)(F)F.O=C(O)C(F)(F)F.O=c1[nH]ccc2nc(N[C@@H]3CCCNC3)nc(Nc3ccc(S(=O)(=O)N4CCOCC4)cc3)c12.O=c1[nH]ccc2nc(N[C@@H]3CCCNC3)nc(Nc3ccc(S(=O)(=O)N4CCOCC4)cc3)c12 [GSK2177277A],potency estimated from few doses,"ACVR1; compound concentrations: 100 nM and 1000 nM (sheet 'Samples'), CATDS: 7.8898197775333495E-3",0.605 µM
same,potency estimated from few doses,CDK10,0.032 µM
same,potency estimated from few doses,"MAP2K2; compound concentrations: 100 nM and 1000 nM (sheet 'Samples'), CATDS: 5.9505583835806203E-3",2.52 µM
same,potency estimated from few doses,MAP4K2,0.173 µM
same,potency estimated from few doses,MAP4K3; CATDS: 1.3665369195518201E-2,0.12 µM
same,potency estimated from few doses,MAP4K5; CATDS: 2.1531310564231101E-2,0.0457 µM
same,potency estimated from few doses,RPS6KA1; CATDS: 7.3742407001506898E-3,0.792 µM
same,potency estimated from few doses,SLK,0.794 µM
same,potency estimated from few doses,TGFBR1,1.74 µM
NC(=O)c1cc(-c2ccccc2)cc2c(C3CCNCC3)c[nH]c12 [GSK301362A],potency estimated from few doses,PIM2; [1],1.5 µM
CCn1c(-c2cccnc2O)nc2cnccc21 [SB-736715],potency estimated from few doses,AKT2; CATDS: 1.4638911444233901E-2,1.36 µM
same,potency estimated from few doses,IKBKE,1.73 µM
same,potency estimated from few doses,"MAP2K2; compound concentrations: 100 nM and 1000 nM (sheet 'Samples'), CATDS: 1.1967755653937401E-2",2.21 µM
same,potency estimated from few doses,MAP4K3; CATDS: 1.18582584558427E-2,2.26 µM
same,potency estimated from few doses,PIK3C2A,1.04 µM
same,potency estimated from few doses,"PIK3C3; compound concentrations: 100 nM and 1000 nM (sheet 'Samples'), CATDS: 1.55952310039979E-2",1.19 µM
same,potency estimated from few doses,"PIM2; compound concentrations: 100 nM and 1000 nM (sheet 'Samples'), CATDS: 1.60081703977401E-2",1.13 µM
same,potency estimated from few doses,STK11; CATDS: 1.3793469415990099E-2,1.55 µM
same,potency estimated from few doses,TEC,1.3 µM
same,potency estimated from few doses,TP53RK; CATDS: 1.2573959142924701E-2,1.94 µM
CS(=O)(=O)CCn1c(=O)c(Oc2ccc(F)cc2F)cc2cnc(NC3CCOCC3)nc21 [RO5027956-000],potency estimated from few doses,AKT3; [1],2.17 µM
same,potency estimated from few doses,PIM2; [1],1.66 µM
O=C1N=C(NCc2cccs2)O/C1=C\c1ccc2ncccc2c1 [RO4624208-000],potency estimated from few doses,TP53RK; CATDS: 4.7970425138991198E-2,1.61 µM
CCn1c(-c2nonc2N)nc2c(C#CC(C)(C)O)nc(O[C@@H](CN)c3ccccc3)cc21.O=C(O)C(F)(F)F [GSK1007102B],potency estimated from few doses,AKT3; [1],0.719 µM
CNCC#Cc1c(F)ccc2c1/C(=C/c1[nH]ccc1OC)C(=O)N2.Cl [RO0281601-001],potency estimated from few doses,STK11; CATDS: 2.1927929235579201E-2,1.93 µM
c1cnn2ncc(-c3ccnc(Nc4ccc5c(c4)OCCO5)n3)c2c1 [GW806290X],potency estimated from few doses,AKT2; CATDS: 2.25042579106303E-2,1.3 µM
same,potency estimated from few doses,"AKT3; compound concentrations: 100 nM and 1000 nM (sheet 'Samples'), CATDS: 2.0651194958325798E-2",1.77 µM
same,potency estimated from few doses,"MAP2K2; compound concentrations: 100 nM and 1000 nM (sheet 'Samples'), CATDS: 2.1479851181110499E-2",1.53 µM
same,potency estimated from few doses,NEK9,1.03 µM
CNCc1ccc(-c2cc(-c3nc(-c4ccc(S(=O)(=O)C(C)C)cc4)cnc3N)on2)cc1 [VE-822],potency estimated from few doses,ACVR1; [1],0.081 µM
same,potency estimated from few doses,AKT3; [1],1.76 µM
same,potency estimated from few doses,MAP2K2; [1],1.7 µM
same,potency estimated from few doses,PIK3C3; [1],0.5 µM
COc1cc[nH]c1/C=C1\C(=O)Nc2ccc(F)c(C#CC3(O)CCNCC3)c21.Cl [RO0282986-001],potency estimated from few doses,"MAP2K2; compound concentrations: 100 nM and 1000 nM (sheet 'Samples'), CATDS: 1.07586832750675E-2",1.01 µM
same,potency estimated from few doses,MAP4K3; CATDS: 9.73261825141249E-3,1.47 µM
same,potency estimated from few doses,MAP4K5; CATDS: 8.9413368005166593E-3,2.19 µM
same,potency estimated from few doses,RPS6KA1; CATDS: 9.1961356652332602E-3,1.9 µM
same,potency estimated from few doses,STK11; CATDS: 1.0901325293505499E-2,0.966 µM
